# Measured values from PubChem BioAssay AID1159580 (chemical genetic matrix, 2015).
# Hit rate of the full screen: of about 5,500 compounds, about 2,000 (36%) were called active. Another 18% or so got no clear call; they are omitted. The list shows a part of the results. A number with no mark means an inactive call. Rule as the data show it: active = normalized growth mostly below about 0.91 (no sharp cut-off); inconclusive = no clear call, values can overlap the other calls; inactive = mostly above about 0.92.
# Assay: chemical genetic growth profiling, strain panel (AID 1159580);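 also: tested at 20 µM; growth read once vehicle control cultures reached saturation at 30 °C; 1 = growth at the plate median or of vehicle wells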
# Conditions: S. cerevisiae deletion strains, growth OD
smiles,measurement,setting,value
O=C(O)c1cc[c]([Hg][Cl])cc1,normalized growth,"locus YAL040C, strain CLN3, stronger effect = lower value",0.825 (active)
same,normalized growth,"locus YCL061C, strain MRC1 (second series), stronger effect = lower value",1.01
same,normalized growth,"locus YDR150W, strain NUM1, stronger effect = lower value",1
same,normalized growth,"locus YDR363W, strain ESC2, stronger effect = lower value",0.943
same,normalized growth,"locus YER002W, strain NOP16, stronger effect = lower value",0.757 (active)
same,normalized growth,"locus YGR078C, strain PAC10, stronger effect = lower value",0.339 (active)
same,normalized growth,"locus YMR307W, strain GAS1, stronger effect = lower value",0.981
same,normalized growth,"locus YNL128W, strain TEP1, stronger effect = lower value",0.955
same,normalized growth,"locus YNL175C, strain NOP13, stronger effect = lower value",0.918
same,normalized growth,"locus YNL197C, strain WHI3, stronger effect = lower value",0.731 (active)
same,normalized growth,"locus YNL224C, strain SQS1, stronger effect = lower value",0.948
same,normalized growth,"locus YNL322C, strain KRE1, stronger effect = lower value",1.01
same,normalized growth,"locus YOR083W, strain WHI5 (second series), stronger effect = lower value",0.77 (active)
same,normalized growth,"locus YPL055C, strain LGE1, stronger effect = lower value",0.961
